Source: PubChem
PvdQ acylase – blocks Pseudomonas aeruginosa PvdQ acylase activity; inhibition, % at 10 µM; hit rate 0.063% among 340,000; AID 488965; purified PvdQ acylase, fluorescence plate reader; in the data active = inhibition above about 30%, passing the limit was not always enough
dFosB activator – activators of mouse delta FosB homodimer; P13346; purified delta FosB, TAMRA-CDK5 oligo fluorescence polarization; percent of positive-control signal above neutral wells; hit rate 0.99% among 340,000; activation, % at 25 µM; AID 493131;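 active = mean activation above about 17%, with every replicate also reaching it, limit read from the data, passing the limit was not always enough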
Target sequence (P13346 whole entry, looked up): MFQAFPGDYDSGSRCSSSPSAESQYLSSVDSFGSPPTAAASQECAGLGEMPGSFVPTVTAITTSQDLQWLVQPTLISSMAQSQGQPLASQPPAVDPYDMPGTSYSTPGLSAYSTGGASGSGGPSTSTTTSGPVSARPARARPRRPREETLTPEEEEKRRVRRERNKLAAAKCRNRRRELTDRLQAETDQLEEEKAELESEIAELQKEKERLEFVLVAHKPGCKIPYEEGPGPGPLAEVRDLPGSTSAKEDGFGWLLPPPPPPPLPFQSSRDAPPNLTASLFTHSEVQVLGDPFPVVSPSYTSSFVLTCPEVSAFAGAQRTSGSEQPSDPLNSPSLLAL
N-glyco inh – N-linked glycosylation inhibition | D54 ERlucT glycosylation luciferase reporter, 24 h; percent of 100 nM tunicamycin response | reporter increase, % at 12.5 µM | hit rate 0.23% among 360,000 | AID 588692;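 active = mean luciferase reporter signal, scaled so untreated is 0 and the glycosylation-blocking control 100, at or above a set limit in every replicate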;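 also: luciferase carries N-glycosylation sites so blocking glycosylation raises the light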
CFTR F508del cor – CFTR F508del correction in bronchial cells. CFBE cells, YFP halide quenching; stimulated with forskolin plus potentiator P3; % fluorescence drop versus neutral controls. activity (quench increase), % at 7.58 µM. hit rate 0.36% among 350,000;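 active = mean added fluorescence quench of at least 8% versus neutral control, with both replicates also reaching 8%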;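 also: cells transiently co-express mutant CFTR-F508del with the halide-sensitive YFP; corrector assay measuring rescue of mutant channel to the surface after 24 h compound exposure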
RAD54 inh – blocks human RAD54 Holliday junction branch migration. hit rate 0.14% among 360,000. inhibition, % at 10.4 µM. AID 602329. Q92698. FAM/BHQ fluorescence;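 active = mean normalized replicate activity at least 40 and at least half of replicates scoring 40 or more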;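 also: inhibitors cause a drop in the FAM fluorescence signal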
RAD52 anneal inh – blocks human RAD52 DNA annealing; P43351; recombinant RAD52 DNA annealing, FRET fluorescence; inhibition, % at 18.7 µM; hit rate 0.46% among 360,000; AID 651710;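 active = every replicate showing at least 50% inhibition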
Numbers stand for hits; – = inactive; · = no result given; ! = not confirmed by another sample. An excerpt weighted towards active compounds, which were near 1.5% of everything screened.

SMILES	PvdQ acylase	dFosB activator	N-glyco inh	CFTR F508del cor	RAD54 inh	RAD52 anneal inh
Cc1ccc(S(=O)(=O)N2CCOCC2)cc1NC(=O)COC(=O)c1ccc(Cl)nc1	–	–	–	10.4	–	–
COc1cccc(C2NC(=S)NC3=C2CCc2ccccc23)c1 (stereo unspecified)	–	–	–	–	·	–
COc1cccc(NC(=O)CN2C(=O)NC3(CCCCCC3)C2=O)c1	–	–	–	8.8	–	–
C[C@H](CO)N1C[C@H](C)[C@@H](CN(C)C(=O)CCCN(C)C)OCCCC[C@H](C)Oc2ccc(NC(=O)Nc3ccc(F)cc3)cc2C1=O	·	·	·	–	–	–
O=C(NC1CCCC(C(F)(F)F)C1)c1ccc([N+](=O)[O-])o1 (stereo unspecified)	–	–	29.1	–	–	–
CN(CC(=O)Nc1ccc(F)c(F)c1F)C(=O)c1cc(-c2ccncc2)nc2ccccc12	–	–	–	–	–	–
Cc1cc(N2CCCC2)c(F)cc1/C=C\[N+](=O)[O-]	–	–	–	28	·	–
Cc1cccc(S(=O)(=O)N2C[C@@H]3N[C@H](C2)C3c2ccc(-c3ccccc3F)cc2)c1 (stereo partly specified)	·	·	·	–	·	80.3!
Cc1noc(C)c1NC(=O)Nc1ccc2c(c1)CC(=O)N([C@H](C)CO)C[C@@H](C)[C@H](CN(C)C(=O)Nc1ccc(C(F)(F)F)cc1)O2	·	·	·	–	–	–
Nc1c(C(=O)NCc2ccco2)nnn1CC(=O)Nc1ccc2c(c1)OCO2	–	–	–	–	·	–
COc1ccc(S(=O)(=O)N(C)C[C@@H]2Oc3ccc(NC(=O)Nc4ccc5c(c4)OCO5)cc3C(=O)N([C@@H](C)CO)C[C@@H]2C)cc1	·	·	·	–	–	–
COCCOC(=O)N1C(=O)[C@@]2(c3cc(C#CCCO)ccc31)[C@H](c1ccccc1OCCO)N1[C@H](c3ccccc3)[C@H](c3ccccc3)OC(=O)[C@H]1[C@@H]2C(=O)N1CCN(c2ncccn2)CC1	·	·	·	–	–	–
Cc1ccc(N2CC(C(=O)N(C)CC(=O)Nc3ccc(Cl)c(C(F)(F)F)c3)CC2=O)cc1 (stereo unspecified)	–	–	–	9.2	–	–
CCOc1ccc(-c2nnc3n2N=C(c2ccc(OC)cc2)CS3)cc1	–	–	–	·	–	·
O=c1cc(-c2ccccc2)oc2c1ccc1ccccc12	·	·	·	–	·	–
Cn1c(-c2ccccc2)c(/C=N/NC(=O)c2ccc(O)cc2)c2ccccc21	–	–	54	–	–	–
Cc1cccc(C(=O)N2CCc3cc(-c4nc(NC(=O)CN5CCCC5)sc4C)ccc32)c1	–	–	–	–	–	–
CCCN(C(=O)Cn1nc(C)c([N+](=O)[O-])c1C)c1c(N)n(Cc2ccccc2)c(=O)[nH]c1=O	–	18	–	–	–	–
Cc1cc(C)cc(N2CC(O)=C(c3nc4ccccc4c(=O)[nH]3)C2=N)c1	–	–	–	–	·	–
CCCn1c(=S)[nH]c2cc(C(=O)NCC3CCCO3)ccc2c1=O (stereo unspecified)	–	–	–	–	–	–
CCC1(C)Cc2ccccc2-c2nc[nH]c(=O)c21 (stereo unspecified)	–	–	–	8.6	–	–
CCN(c1ccccc1)S(=O)(=O)c1ccc(C(=O)NC2CCN(Cc3ccccc3)CC2)cc1	–	–	48	·	·	·
O=C(NC[C@H]1[C@@H](c2ccccc2)[C@@H](CO)N1Cc1ccccn1)C1CCC1	·	·	·	–	–	·
COc1ccccc1Nc1c2c(nc3ccccc13)CCC2	–	–	–	9.8	–	–
O=C(N=Nc1c(O)[nH]c2ccc(Br)cc12)c1ccco1	·	·	–	–	–	–
SMILES	PvdQ acylase	dFosB activator	N-glyco inh	CFTR F508del cor	RAD54 inh	RAD52 anneal inh
CCC(=O)N(C)C[C@@H]1Oc2ncc(-c3ccc(C#N)cc3)cc2C(=O)N([C@@H](C)CO)C[C@@H]1C	·	·	·	–	–	–
O=C(CN1CCN(S(=O)(=O)c2ccc(Cl)c(Cl)c2)CC1)N1CCCC1	–	–	–	11	–	–
O=C(c1cnccn1)N1CCc2c([nH]c3ccccc23)C1c1cccc(Cl)c1 (stereo unspecified)	–	–	–	–	–	–
O=C(NNC(=O)c1cccc(S(=O)(=O)N2CCc3ccccc32)c1)c1ccccc1	–	–	–	–	·	–
CCS(=O)(=O)Nc1ccc(-c2nnc(SCC(=O)OC)o2)cc1	–	–	–	·	–	·
Cc1noc(C)c1NC(=O)N[C@@H]1CC[C@H](CC(=O)NCCCN(C)C)O[C@H]1CO	·	·	·	–	–	–
C[C@H]1CN([C@@H](C)CO)S(=O)(=O)c2ccc(C#Cc3ccccc3)cc2O[C@H]1CN(C)C(=O)CN(C)C	·	·	·	–	–	70
COc1cccc(-c2sc3cc(OC)c(OC)cc3c2-c2ccc(OCCN3CCCCC3)cc2)c1	–	34	–	·	–	·
